High-throughput results from PubChem.
The list is not random: actives were taken first. Their share in the collection is about 4%.
DENV2 CPE rescue = inhibitors of DENV2 cytopathic effect, primary screen, cell-based, plate reader, single concentration; DENV2-infected cells, cytopathic effect rescue; CPE inhibition, % at 9.99 µM; 350,000 tested, 1.7% active; in the data active means CPE inhibition above about 20%, passing the limit was not always enough; inconclusive means no clear call, values can overlap the other calls; tested in BHK-21 cells
RAD52 anneal inh = RAD52 DNA annealing inhibitors, primary screen, biochemical, FRET, single point, set 2; DNA repair protein RAD52 homolog (Homo sapiens), P43351; recombinant RAD52 DNA annealing, FRET fluorescence; inhibition, % at 18.7 µM; 360,000 tested, 0.46% active;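 active means every replicate showing at least 50% inhibition; inconclusive means mean inhibition at least 50% but not in every replicate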
MLL AF4-AF9 inh = inhibitors of AF4 peptide binding to AF9, primary screen, biochemical, AlphaScreen, biotin-AF4 peptide, FLAG-AF9, single point; Protein AF-9 (Homo sapiens), P42568; inhibition, % at 10 µM; 350,000 tested, 0.47% active;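 active means every replicate reaching a set inhibition limit, whatever the replicate mean, cut at about 25% in these data; inconclusive means mean inhibition reaches that limit but some replicates miss it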
ERAP1 inh = human ERAP1 aminopeptidase inhibitors, primary screen, biochemical, single point, plate reader. 340,000 tested, 0.15% active. recombinant ERAP1, Leu-AMC fluorescence, 60 min. AID 652197, 2013. Endoplasmic reticulum aminopeptidase 1 (Homo sapiens), Q9NZ08. inhibition, % at 10.7 µM;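 active means mean replicate inhibition of at least 30%, or all replicates individually reaching that 30% level; inactive means mean below 30% and not every replicate reaching it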
Target sequence (Q9NZ08 whole entry, looked up): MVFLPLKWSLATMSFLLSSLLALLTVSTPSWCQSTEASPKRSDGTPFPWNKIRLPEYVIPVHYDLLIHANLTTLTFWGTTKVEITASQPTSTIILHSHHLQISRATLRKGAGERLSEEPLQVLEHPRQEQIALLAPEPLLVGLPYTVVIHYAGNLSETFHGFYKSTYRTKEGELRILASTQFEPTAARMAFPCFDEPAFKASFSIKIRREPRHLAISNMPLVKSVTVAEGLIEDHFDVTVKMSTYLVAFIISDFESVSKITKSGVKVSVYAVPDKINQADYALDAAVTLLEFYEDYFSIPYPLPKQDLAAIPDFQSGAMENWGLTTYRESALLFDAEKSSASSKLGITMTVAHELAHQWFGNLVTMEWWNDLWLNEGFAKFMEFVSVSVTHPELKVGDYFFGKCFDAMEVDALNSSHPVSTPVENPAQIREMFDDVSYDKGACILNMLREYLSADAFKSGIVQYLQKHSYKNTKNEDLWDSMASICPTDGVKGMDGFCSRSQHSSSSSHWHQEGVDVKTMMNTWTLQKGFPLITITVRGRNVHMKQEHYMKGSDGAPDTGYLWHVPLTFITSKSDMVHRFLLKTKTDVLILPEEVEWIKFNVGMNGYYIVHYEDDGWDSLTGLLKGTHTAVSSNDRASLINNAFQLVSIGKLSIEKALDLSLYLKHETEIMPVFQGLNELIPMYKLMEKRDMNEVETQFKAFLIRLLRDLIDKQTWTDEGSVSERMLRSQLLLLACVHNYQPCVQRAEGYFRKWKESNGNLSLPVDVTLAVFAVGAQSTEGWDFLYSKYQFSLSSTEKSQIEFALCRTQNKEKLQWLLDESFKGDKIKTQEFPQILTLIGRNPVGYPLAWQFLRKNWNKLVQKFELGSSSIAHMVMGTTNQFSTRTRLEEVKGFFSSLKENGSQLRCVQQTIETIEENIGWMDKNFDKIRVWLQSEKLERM
FGF22 binding-1 = binders of human FGF22 protein, primary screen, FGF22 synaptogenesis inhibitor project, biophysical, thermal shift, single point. Fibroblast growth factor 22 (Homo sapiens), Q9HCT0. recombinant FGF22 thermal shift, SYPRO orange fluorescence; percent of sucrose octasulfate shift, DMSO zero. activity (Tm shift, normalised), % at 9.99 µM. 340,000 tested, 1.5% active. AID 651658, 2012;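 active means mean Tm shift, scaled 0 neutral to 100 positive control, at about 1.3% or above, every replicate too, limit read from the data; inconclusive means no clear call, values can overlap the other calls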
FGF22 binding-2 = binders of human FGF22 protein, dose response, FGF22 synaptogenesis inhibitor project, biophysical, thermal shift, cherry-pick retest; shares compounds with FGF22 binding-1; recombinant FGF22 thermal shift, SYPRO orange fluorescence; thermal shift activity, °C (ΔTm) at 38 µM; 1,000 tested, 2% active;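 active means fitted rise in melting shift crosses a set limit at or below the top valid dose tested; inconclusive means flat fit at mid-level activity, or a poor quality fit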
FGF22 TSA = binders of human FGF22 protein, dose response, FGF22 synaptogenesis inhibitor project, biophysical, thermal shift, dry powder; shares compounds with FGF22 binding-1; Thermal shift assay, SYPRO orange, melting temperature shift; Tm shift (activity), % at 38 µM; 50 tested, under 10 active; AID 743017, 2013;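 active means compounds whose fitted dose curve of melting temperature shift rises past a set threshold within the tested doses; inconclusive means flat curve at moderate activity, or poor curve fit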
TSA no protein = compound-only thermal shift signal without protein, dose response, artefact control for FGF22 binder project, biochemical, cherry-picked samples, RT-PCR instrument; shares compounds with FGF22 binding-1; compound-only SYPRO orange thermal shift counter-screen, no protein; AC50, µM (series often up to 38 µM); 1,000 tested, 2% active;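 active means rising signal whose fitted curve reaches the 0.54 level within the top valid dose, showing a melting point, actives reach about 13 µM in these data; inactive means the rest, including activity in the opposite direction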; further: value is where the raw curve crosses a fixed level and not half-maximal
Of the large screens only hits and unclear results are named; the others gave an inactive call (follow-up assays come after a bar, where shown).

O=C(Nc1ccc(S(=O)(=O)N2CCCC2)cc1)c1cccs1	FGF22 binding-1 2.1 | FGF22 binding-2 inactive | FGF22 TSA inactive | TSA no protein inactive
Cc1noc(C)c1S(=O)(=O)N(C)C[C@H]1OCCCC[C@@H](C)Oc2ccc(NS(=O)(=O)c3ccc(Cl)cc3)cc2C(=O)N([C@@H](C)CO)C[C@H]1C	none
CCCCC(=O)Nc1nnc(SCC(=O)Nc2ccc(OC)cc2)s1	none
CC(C)NC(=O)N(C)C[C@@H]1Oc2ccc(NS(=O)(=O)c3ccc(Cl)cc3)cc2CC(=O)N([C@@H](C)CO)C[C@H]1C	DENV2 CPE rescue inconclusive
CC1CC(CC(=O)NC(=S)Nc2ccccc2Cl)C(=O)O1 (stereo not drawn)	FGF22 binding-1 1.6 | FGF22 binding-2 inactive | TSA no protein inactive
O=C(NN=Cc1ccc(O)cc1)c1ccccc1NS(=O)(=O)c1cccs1	FGF22 binding-1 1.8 | FGF22 binding-2 inactive | TSA no protein inactive
O=C(C[C@H]1C[C@@H]2c3cc(NC(=O)Nc4ccccc4)ccc3O[C@@H]2[C@H](CO)O1)NCC1CC1	none
O=C(Nc1ccc(S(=O)(=O)N2CCCC2)cc1)c1ccccc1	FGF22 binding-1 1.6 | FGF22 binding-2 inactive | FGF22 TSA inactive | TSA no protein inactive
O=C(C[C@@H]1CC[C@@H](NC(=O)Nc2cc(F)ccc2F)[C@H](CO)O1)NCCCN1CCOCC1	FGF22 binding-1 39 | FGF22 binding-2 inactive | TSA no protein inactive
C[C@@H]1CN([C@H](C)CO)C(=O)c2cc(NC(=O)CCCCCC(=O)Nc3ccccc3N)ccc2O[C@@H]1CN(C)S(=O)(=O)c1ccccc1	none (no result: ERAP1 inh)
CCC(=O)N/N=C/c1ccc(-c2ccc([N+](=O)[O-])cc2)o1	none
O=C1O[C@H](c2ccccc2)[C@H](c2ccccc2)N2[C@H]1[C@@H](C(=O)N1CCCCCCC1)[C@]1(C(=O)Nc3ccc(C#CC4=CCCCC4)cc31)[C@H]2c1ccc(O)cc1	none
CC(=O)c1c(C)nc(-c2ccc(OCC(=O)Nc3cccc(C)c3C)cc2)n1O	FGF22 binding-1 2.2 | FGF22 binding-2 inactive | TSA no protein inactive
O=C(O)CCCCCNS(=O)(=O)c1cccc2c1C(=O)c1ccccc1C2=O	none
C[C@@H]1CN([C@@H](C)CO)C(=O)c2cccc(NC(=O)Nc3ccc(C(F)(F)F)cc3)c2O[C@@H]1CN(C)S(=O)(=O)c1ccc(Cl)cc1	none
CCC(=O)Nc1nc(C)c(-c2csc(Nc3ccccn3)n2)s1	FGF22 binding-1 1.6 | TSA no protein inactive
CO[C@@H]1CN(C)C(=O)c2cc(NC(=O)Cc3ccccc3)ccc2OC[C@H](C)NC[C@H]1C	none (no result: ERAP1 inh)
COc1ccc(S(=O)(=O)Nc2ccc3c(c2)C(=O)N([C@@H](C)CO)C[C@H](C)[C@H](CN(C)C)OCCCC[C@@H](C)O3)cc1	none
O=C(N/N=C/c1ccc(C(F)(F)F)cc1)c1ccc(O)cc1	FGF22 binding-1 2.4 | FGF22 binding-2 inactive | FGF22 TSA inactive | TSA no protein inactive
COCC#Cc1cnc2c(c1)C(=O)N([C@H](C)CO)C[C@H](C)[C@@H](CN(C)S(=O)(=O)c1cn(C)cn1)O2	none
COc1cccc(CNC(=O)C2(C)CCCCN2C)c1 (stereo not drawn)	FGF22 binding-1 2.6 | FGF22 binding-2 inactive | TSA no protein inactive
COc1ccc2c3c([nH]c2c1)[C@H](CO)N(C(=O)Nc1ccc(F)cc1)CC31CCN(S(=O)(=O)c2cccs2)CC1	FGF22 binding-1 16.2 | FGF22 binding-2 inactive | TSA no protein inactive
C/C(CC(=O)Nc1cccc(Cl)c1Cl)=N\NC(=O)C(=O)NC1CCCCC1	FGF22 binding-1 27.9 | FGF22 binding-2 inactive | TSA no protein inactive
O=C(C[C@H]1CC[C@@H]2[C@H](COC[C@H](O)CN2Cc2ccc(Cl)cc2)O1)NCc1cccc(F)c1	none
O=C(c1ccncc1)N1N=C(C2CC2)CC1(O)C(F)(F)F (stereo not drawn)	none
O=C(N/N=C/c1c[nH]c2ccccc12)c1ccc2c(c1)OCCO2	FGF22 binding-1 1.6 | FGF22 binding-2 inactive | TSA no protein inactive
O=C(C[C@@H]1CC[C@H](NC(=O)c2ccc3c(c2)OCO3)[C@H](CO)O1)NCc1ccc(Oc2ccccc2)cc1	FGF22 binding-1 16 | FGF22 binding-2 inactive | TSA no protein inactive
O=C(NC1CCCCC1)N1CC(=O)N2[C@H](CO)[C@H](c3ccc(-c4cccc(F)c4)cc3)[C@H]2C1	DENV2 CPE rescue inconclusive, FGF22 binding-1 1.4 | FGF22 binding-2 inactive | TSA no protein inactive
C[C@H]1CN([C@@H](C)CO)C(=O)c2cc(/C=C/c3ccccc3)cnc2O[C@@H]1CN(C)S(=O)(=O)c1ccccc1	none
COc1cccc(NC(=O)N[C@@H]2CC[C@@H](CC(=O)Nc3ccccc3)O[C@H]2CO)c1	FGF22 binding-1 22 | FGF22 binding-2 inactive | TSA no protein inactive
CC(C)OC(=O)C1C(=O)CC(C)(O)C(C(=O)OC(C)C)C1c1ccc(F)cc1 (stereo not drawn)	none
Cc1ccc(NC(=O)CN(C)C(C)C(=O)Nc2ccc(S(=O)(=O)N3CCCC3)cc2)cc1 (stereo not drawn)	FGF22 binding-1 13.4 | FGF22 binding-2 inactive | TSA no protein inactive
COc1ccc(C(=O)Nc2ccccc2N2CCOCC2)cc1S(=O)(=O)N1CCOCC1	FGF22 binding-1 20.9 | FGF22 binding-2 inactive | TSA no protein inactive
N#Cc1cccc(NC(=O)c2ccc(S(=O)(=O)N3CCOCC3)cc2)c1	FGF22 binding-1 2.7 | FGF22 binding-2 inactive | TSA no protein inactive
CC(=O)Nc1ccc(/C(C)=N/Nc2nc(Nc3ccccc3)nc(N3CCOCC3)n2)cc1	FGF22 binding-1 1.6 (no result: DENV2 CPE rescue) | FGF22 binding-2 inactive | TSA no protein inactive
COc1ccc2c3c([nH]c2c1)[C@H](CO)N(C(=O)C1CC1)CC31CN(C(=O)c2ccncc2)C1	none
CC[C@]12c3[nH]c4cc(CCC(=O)N(C)C)ccc4c3CCN1C(=O)[C@@H](CC(=O)NCCc1ccccn1)C[C@@H]2C(=O)N1CCN(C(=O)c2ccco2)CC1	DENV2 CPE rescue 35
